Shown are actives, neighbours in structure and some others; about 2.4% of the full set was active somewhere.
AmpC nodet inh = blocks E. coli AmpC beta-lactamase in absence of detergent; P00811; AmpC nitrocefin hydrolysis, absorbance 480 nm, no detergent; Potency, µM (series often up to 28.7 µM); hit rate 1.8% among 71,000; AID 585
Target sequence (P00811 whole entry, looked up): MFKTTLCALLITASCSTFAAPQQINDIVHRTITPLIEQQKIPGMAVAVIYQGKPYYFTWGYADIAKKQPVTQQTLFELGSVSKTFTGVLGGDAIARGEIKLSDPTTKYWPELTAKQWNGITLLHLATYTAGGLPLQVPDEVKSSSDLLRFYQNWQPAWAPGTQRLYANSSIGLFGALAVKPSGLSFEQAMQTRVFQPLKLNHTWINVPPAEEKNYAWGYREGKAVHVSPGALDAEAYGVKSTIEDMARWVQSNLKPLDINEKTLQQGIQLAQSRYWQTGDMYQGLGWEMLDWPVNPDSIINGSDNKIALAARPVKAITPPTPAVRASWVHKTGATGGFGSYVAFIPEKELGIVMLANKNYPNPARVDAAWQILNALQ
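Enzyme, pH 7.0 phosphate. Compound titrations were pre-incubated with AmpC for 15 min at room temperature before nitrocefin (stock 800 uM) addition; product formation was recorded at 480 nm every 20 s for 4 min.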
AmpC inh det = inhibitors of E. coli AmpC beta-lactamase with detergent | hit rate 0.09% among 71,000 | purified AmpC, nitrocefin hydrolysis with detergent | Potency, µM (titrated, usually from 28.7 µM) | P00811; active = well fitted curve in the direction sought with a large enough effect; inconclusive = small, poorly fitted or top-dose-only effect
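E. coli AmpC (5.3 nM) in 20 mM phosphate pH 7.0 with 0.01% Triton X-100, preincubated 15 min RT with compound; nitrocefin (2 uL of 800 uM stock) hydrolysis followed by 480 nm absorbance every 20 s over 4 min.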
Prx2 Sm inh = inhibitors of Schistosoma mansoni peroxiredoxin 2 | S. mansoni Prx2 activity coupled to TGR/GSH (TGR is thioredoxin glutathione reductase), NADPH fluorescence loss, qHTS | Potency, µM | hit rate 0.07% among 65,000 | AID 448
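Enzyme mix: 100 uM NADPH, 25 nM TGR, 700 uM GSH, 50 nM Prx2 in 100 mM phosphate pH 7.4, 10 mM EDTA, 0.01% Tween-20. 15 min RT with compound; NADPH/GSH added, H2O2 starts reaction; NADPH fluorescence read 8 min.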
Anthrax LT inh = blocks cellular internalization of anthrax lethal toxin. AID 912. Potency, µM (top dose mostly 40 µM), hits mostly inhibitors. hit rate 0.67% among 70,000. Cells, anthrax lethal toxin internalization, FRET ratio (460/530); note: nearly all actives have a fitted effect of over 50% in size
Numbers stand for hits; [ ] = dose if it differs, or a comment. Unless noted, calls come from the whole dose curve.

What do the screens show for `Cc1ccc(OCC(O)CN2CCN(CC(O)COc3ccc(C)cc3)CC2)cc1` (configuration not stated)?
AmpC nodet inh: inactive; AmpC inh det: inactive; Prx2 Sm inh: inactive; Anthrax LT inh: inactive

What do the screens show for `CCCCOc1ccc(-c2c(C#N)c(N)nc(SCC(N)=O)c2C#N)cc1`?
AmpC nodet inh: 20µM[single pt active]; AmpC inh det: inactive; Prx2 Sm inh: inactive; Anthrax LT inh: inconclusive

Results for COc1ccc(N2CSC3=C(C#N)C(c4cc(OC)ccc4OC)CC(=O)N3C2)c(OC)c1 (configuration not stated) ?
AmpC nodet inh: inactive; AmpC inh det: inactive; Prx2 Sm inh: inactive; Anthrax LT inh: inconclusive

How did Brc1ccccc1Cn1c(-c2cncs2)nc2ccccc21 do in these assays?
AmpC nodet inh: inactive; AmpC inh det: inactive; Prx2 Sm inh: inactive; Anthrax LT inh: 10µM

What do the screens show for `O=C(NCCC1=CCCCC1)C1CCN(S(=O)(=O)c2cccc3nonc23)CC1`?
AmpC nodet inh: 20µM[single pt active]; AmpC inh det: inactive; Prx2 Sm inh: inactive; Anthrax LT inh: inactive

How did O=C(NCc1ccc2c(c1)OCO2)C1CCCN(S(=O)(=O)c2cccc3nonc23)C1 (configuration not stated) do in these assays?
AmpC nodet inh: 10µM[single pt active]; AmpC inh det: inactive; Prx2 Sm inh: inactive; Anthrax LT inh: inactive

What do the screens show for `COc1ccc(-c2nc(NC(=O)c3cc(C(C)(C)C)nn3C)sc2C)cc1`?
AmpC nodet inh: inactive; AmpC inh det: inactive; Prx2 Sm inh: inactive; Anthrax LT inh: 5.01µM

Results for NC(=S)c1ccc[n+]([C@@H]2O[C@@H](COP(=O)([O-])OP(=O)(O)OC[C@@H]3O[C@@H](n4cnc5c(N)ncnc54)[C@@H](OP(=O)(O)O)[C@H]3O)[C@@H](O)[C@H]2O)c1 ?
AmpC nodet inh: inactive; AmpC inh det: inactive; Prx2 Sm inh: inactive; Anthrax LT inh: inactive

What do the screens show for `Cc1ccc(S(=O)(=O)N(CC(O)CN2CCCCC2)c2ccccc2)cc1` (configuration not stated)?
AmpC nodet inh: 3.98µM[single pt active]; AmpC inh det: inactive; Prx2 Sm inh: inactive; Anthrax LT inh: inactive

How did C[C@H](N[C@@H](C)CCc1ccccc1)[C@H](O)c1ccc(O)cc1 do in these assays?
AmpC nodet inh: inactive; AmpC inh det: inactive; Prx2 Sm inh: inactive; Anthrax LT inh: inactive

What do the screens show for `O=C1c2ccccc2C(Nc2ccc(Cl)cn2)N1c1cccnc1` (configuration not stated)?
AmpC nodet inh: 3.98µM[single pt active]; AmpC inh det: inactive; Prx2 Sm inh: inactive; Anthrax LT inh: inactive

How did COc1ccc(CCNc2oc(COc3ccccc3Cl)nc2C#N)cc1OC do in these assays?
AmpC nodet inh: inactive; AmpC inh det: inactive; Prx2 Sm inh: inactive; Anthrax LT inh: 16µM

How did CC1=C(C(=O)OC(C)C)C(c2cccc(F)c2)n2ncnc2N1 (configuration not stated) do in these assays?
AmpC nodet inh: 4µM[single pt active]; AmpC inh det: inactive; Prx2 Sm inh: inactive; Anthrax LT inh: inconclusive

Results for CCOC(=O)c1ccc(N2CSC3=C(C#N)C(c4cccs4)CC(=O)N3C2)cc1 (configuration not stated) ?
AmpC nodet inh: 2.5µM; AmpC inh det: inactive; Prx2 Sm inh: inactive; Anthrax LT inh: inactive

How did CC(C)(C[C@@]1(C)NC(=O)NC1=O)OCc1ccccc1 do in these assays?
AmpC nodet inh: inactive[5.75 µM]; AmpC inh det: inactive[5.75 µM]; Prx2 Sm inh: inactive; Anthrax LT inh: inactive[8 µM]

How did C[C@@]12CCC(=O)C=C1CC[C@H]1[C@@H]2[C@@H](O)C[C@]2(C)[C@@H]1CC[C@@]2(O)C(=O)COC(=O)C1CCCC1 do in these assays?
AmpC nodet inh: inactive[5.75 µM]; AmpC inh det: inactive[5.75 µM]; Prx2 Sm inh: inactive; Anthrax LT inh: inactive[8 µM]

What do the screens show for `[O-]/[N+](=N\O)c1ccccc1`?
AmpC nodet inh: inactive; AmpC inh det: inactive; Anthrax LT inh: inactive

How did CCCN1CCC[C@H](c2cccc(C#N)c2)C1 do in these assays?
AmpC nodet inh: inactive; AmpC inh det: inactive; Prx2 Sm inh: inactive; Anthrax LT inh: inactive

What do the screens show for `Cc1noc(C)c1S(=O)(=O)N(CC(=O)NCc1ccc2c(c1)OCO2)c1ccc(C(C)C)cc1`?
AmpC nodet inh: inactive; AmpC inh det: inactive; Prx2 Sm inh: inactive; Anthrax LT inh: 5.01µM

How did COc1ccc(N2CSC3=C(C#N)C(c4ccc(OC)c(OC)c4)CC(=O)N3C2)c(OC)c1 (configuration not stated) do in these assays?
AmpC nodet inh: inactive; AmpC inh det: inactive; Anthrax LT inh: inactive

Results for COc1ccccc1Cc1nc(-c2ccc(Br)o2)no1 ?
AmpC nodet inh: 3.98µM[single pt active]; AmpC inh det: inactive; Prx2 Sm inh: inactive; Anthrax LT inh: inconclusive

How did CC(=O)OC[C@@H]1O[C@@H](O/N=C2/C[C@@H](O)[C@@H](O)[C@@H]3[C@@H]4C(=O)N(c5cccc(Oc6ccccc6)c5)C(=O)[C@H]4CC[C@H]23)[C@H](OC(C)=O)[C@H](OC(C)=O)[C@@H]1OC(C)=O do in these assays?
Anthrax LT inh: inactive[0.32 µM]

What do the screens show for `CCc1ccc(N2CSC3=C(C#N)C(c4cccs4)CC(=O)N3C2)cc1` (configuration not stated)?
AmpC nodet inh: inactive; AmpC inh det: inactive; Prx2 Sm inh: inactive; Anthrax LT inh: inactive

How did CCOC(=O)c1ccc(OCc2nc(-c3cccs3)no2)cc1 do in these assays?
AmpC nodet inh: inactive; AmpC inh det: inactive; Prx2 Sm inh: inactive; Anthrax LT inh: inactive

How did CCN(CC)S(=O)(=O)c1ccc(NC2c3ccccc3C(=O)N2Cc2ccc3c(c2)OCO3)cc1 (configuration not stated) do in these assays?
AmpC nodet inh: 3.98µM[single pt active]; AmpC inh det: inactive; Prx2 Sm inh: inactive; Anthrax LT inh: inconclusive

Results for C/C(=C\CNc1ncnc2c1ncn2[C@@H]1O[C@@H](CO)[C@@H](O)[C@H]1O)CO ?
AmpC nodet inh: inactive; AmpC inh det: inactive; Prx2 Sm inh: inactive; Anthrax LT inh: inactive

How did Cc1cc(NC(=O)CSc2nc(C(C)C)nc3sc(C)c(C)c23)no1 do in these assays?
AmpC nodet inh: inactive; AmpC inh det: inactive; Prx2 Sm inh: inactive; Anthrax LT inh: inactive

Results for Cc1ccc(CNC(=O)CS(=O)Cc2nc(-c3ccccc3C)oc2C)cc1 (configuration not stated) ?
AmpC nodet inh: inactive; AmpC inh det: inactive; Prx2 Sm inh: inactive; Anthrax LT inh: inconclusive

What do the screens show for `Cc1nnc(NC(=O)NC(C)N2C(=O)C3C4C=CC(C4)C3C2=O)s1` (configuration not stated)?
AmpC nodet inh: inactive; AmpC inh det: inactive; Prx2 Sm inh: inactive; Anthrax LT inh: inactive

How did CC1(C)Cn2c(nnc2-c2ccccc2)S1 do in these assays?
AmpC nodet inh: inactive; AmpC inh det: inactive; Prx2 Sm inh: inactive; Anthrax LT inh: inactive

What do the screens show for `CC(=O)N1C[C@@H]2C[C@H](C1)c1cccc(=O)n1C2`?
AmpC nodet inh: inactive; AmpC inh det: inactive; Prx2 Sm inh: inactive; Anthrax LT inh: inconclusive

How did CC1=C(C(=O)NC(C)C)C2(CCC(C)CC2)OC1=O (configuration not stated) do in these assays?
AmpC nodet inh: 4µM[single pt active]; AmpC inh det: inactive; Prx2 Sm inh: inactive; Anthrax LT inh: inactive

How did O=C=Nc1ccc(Cc2ccc(N=C=O)cc2)cc1 (tested in a mixture with another compound) do in these assays?
AmpC nodet inh: inactive[5.75 µM]; AmpC inh det: inactive[5.75 µM]; Prx2 Sm inh: inactive; Anthrax LT inh: inactive[8 µM]

How did COC[C@H]1OC(=O)c2coc3c2[C@@]1(C)C1=C(C3=O)[C@H]2CCC(=O)[C@@]2(C)C[C@H]1OC(C)=O do in these assays?
AmpC nodet inh: inactive; AmpC inh det: inactive; Prx2 Sm inh: inactive; Anthrax LT inh: inconclusive

How did Cc1ccc(/C(C#N)=C\c2cn(C)c3ccccc23)cc1 do in these assays?
AmpC nodet inh: inactive; AmpC inh det: inactive; Prx2 Sm inh: inactive; Anthrax LT inh: 7.9µM

What do the screens show for `O=C(CSc1nnc2c(n1)[nH]c1ccc(F)cc12)OCc1ccccc1`?
AmpC nodet inh: 10µM; AmpC inh det: inactive; Prx2 Sm inh: inactive; Anthrax LT inh: inactive

What do the screens show for `CC[C@H](CO)NC(=O)[C@H]1C=C2c3cccc4[nH]cc(c34)C[C@H]2N(C)C1`?
AmpC nodet inh: inactive; AmpC inh det: inactive; Prx2 Sm inh: inactive; Anthrax LT inh: inactive

Results for CC1(C)S[C@@H]2[C@H](NC(=O)C3(N)CCCCC3)C(=O)N2[C@@H]1C(=O)O ?
AmpC nodet inh: 0.01µM; AmpC inh det: 0.01µM; Prx2 Sm inh: inactive; Anthrax LT inh: inactive[8 µM]

Bioassay records (PubChem)
